Data as given in PubChem BioAssay (NCI).
Compounds without any hit were thinned out: in the full panel of roughly 79,000, 15% have a hit. Values without a mark were called inactive. Calls of active or inactive are those of the source. Cut-off read from the data, not from the text of the source: active = growth inhibition above about 70%; inactive = the rest.

Columns and labels:
[1] = NCI Yeast Anticancer Drug Screen. Data for the mec2-1 strain (AID 157); details: S. cerevisiae mec2-1 strain, hits give high values
In short: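 Strain: mec2-1 (DNA repair/cell cycle alteration). Compound exposure, then growth measured; inhibition expressed relative to vehicle.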

[2] = NCI Yeast Anticancer Drug Screen. Data for the rad14 strain (AID 159);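 note: 0% = growth of vehicle-treated control cultures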; details: S. cerevisiae rad14 strain growth inhibition, hits give high values
In short: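 Compound-treated yeast with a defined DNA-repair lesion; growth inhibition normalised to vehicle-treated cultures.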

[3] = NCI Yeast Anticancer Drug Screen. Data for the sgs1 mgt1 strain (AID 161);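 note: 0% = growth of cultures given vehicle only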; details: S. cerevisiae sgs1 mgt1 strain, hits give high values
In short: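 Test agents were incubated with a DNA-repair-mutant yeast strain. Growth was then read and compared against vehicle-treated controls.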

[4] = NCI Yeast Anticancer Drug Screen. Data for the CLN2oe strain (AID 163);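 note: 0% = growth of vehicle-only control cultures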; details: S. cerevisiae CLN2oe strain, hits give high values
In short: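 Growth of a genetically modified yeast strain is measured after compound exposure and compared with cultures given vehicle alone.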

[5] = NCI Yeast Anticancer Drug Screen. Data for the cln2 rad14 strain (AID 165);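 note: 0% = growth equal to vehicle treated cultures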; details: S. cerevisiae cln2 rad14 strain, hits give high values
In short: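 Compounds are applied to the cln2 rad14 yeast strain, and growth is then compared with that of vehicle-treated cultures to give inhibition.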

[6] = NCI Yeast Anticancer Drug Screen. Data for the bub3 strain (AID 167); details: S. cerevisiae bub3 mutant strain, hits give high values
In short: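 Growth of a checkpoint-deficient yeast mutant is measured after compound exposure. Values represent inhibition relative to vehicle.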

[7] = NCI Yeast Anticancer Drug Screen. Data for the wt2 strain (AID 169);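 note: 0% = growth of vehicle-treated yeast cultures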; details: S. cerevisiae wt2 strain growth inhibition, hits give high values
In short: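 This strain belongs to a panel of yeast strains with defined genetic alterations in DNA damage repair or cell cycle control. Compounds are applied, and growth inhibition is measured against vehicle-treated cultures.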

[8] = NCI Yeast Anticancer Drug Screen. Data for the mlh1 strain (AID 171);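 note: 0% = growth of vehicle-treated control cultures of the same strain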; details: S. cerevisiae mlh1 strain growth inhibition, hits give high values
In short: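 Growth of the mutant yeast strain after compound exposure, expressed as inhibition relative to vehicle-only controls.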

[9] = NCI Yeast Anticancer Drug Screen. Data for the sgs1 strain (AID 173);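 note: 0% = growth of vehicle-only control cultures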; details: S. cerevisiae sgs1 mutant, hits give high values
In short: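 Growth of a yeast strain bearing a defined genetic alteration is measured after compound treatment. Inhibition is expressed relative to vehicle-only controls.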

[10] = NCI Yeast Anticancer Drug Screen. Data for the mlh1 rad18 strain (AID 175); details: S. cerevisiae mlh1 rad18 strain growth inhibition, hits give high values
In short: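 Read-out is yeast growth inhibition, calculated against vehicle-only controls. The compound was applied to a strain engineered with DNA damage repair alterations.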

[11] = NCI Yeast Anticancer Drug Screen. Data for the rad18 strain (AID 177); details: S. cerevisiae rad18 mutant growth inhibition, hits give high values
In short: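 Growth of the mutant yeast strain after compound exposure, normalised to vehicle-only cultures.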

[12] = NCI Yeast Anticancer Drug Screen. Data for the rad52 strain (AID 147);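 note: 0% = growth of vehicle-treated control cultures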; details: S. cerevisiae rad52 mutant growth inhibition, hits give high values
In short: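 Compounds are applied to a genetically defined yeast strain lacking normal DNA damage repair, and inhibition of growth is expressed relative to cultures given vehicle only.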

[13] = NCI Yeast Anticancer Drug Screen. Data for the wt1 strain (AID 149);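 note: 0% = growth of vehicle-treated wt1 cultures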; details: S. cerevisiae wt1 strain (SPY 50644) growth inhibition, hits give high values
In short: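 Readout: yeast growth inhibition, normalised to vehicle controls, in the wt1 strain exposed to test compounds.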

[14] = NCI Yeast Anticancer Drug Screen. Data for the rad50EPP+ strain (AID 151);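 note: 0% = growth of vehicle-treated control cultures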; details: S. cerevisiae rad50 mutant strain, hits give high values
In short: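 Compounds were applied to the rad50EPP+ yeast strain, which bears a defined DNA repair alteration, and growth inhibition was determined relative to vehicle-treated cultures.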

[15] = NCI Yeast Anticancer Drug Screen. Data for the mgt1 strain (AID 153); details: S. cerevisiae mgt1 mutant growth inhibition, hits give high values
In short: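 Strain: mgt1 yeast, one of a set carrying defined DNA damage repair or cell cycle control alterations. Compound-treated growth compared with vehicle.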

[16] = NCI Yeast Anticancer Drug Screen. Data for the rad50 strain (AID 155);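 note: 0% = growth of vehicle-only cultures of the same strain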; details: S. cerevisiae rad50 strain growth inhibition, hits give high values
In short: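 Compounds were tested on a yeast strain with an engineered DNA damage repair alteration; the reported value is growth inhibition normalised to vehicle treatment.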

[17] = at 5.0 µM (retest, dose inferred, filed as 0.5)
[18] = at 50.0 µM (retest, dose inferred, filed as 5.0)

Cc1nc2ccccc2cc1C[N+]12CN3CN(CN(C3)C1)C2
growth inhibition [1, 17]: -2%
growth inhibition ([1]; at 11.0 µM): 5%
growth inhibition ([1]; at 33.0 µM): 10%
growth inhibition [1, 18]: 28%
growth inhibition ([1]; at 50.0 µM): 25.1%
growth inhibition ([1]; at 100.0 µM): 32%
growth inhibition ([2]; at 1.2 µM): -2%
growth inhibition ([2]; at 3.7 µM): 6%
growth inhibition ([2]; at 11.0 µM): 3%
growth inhibition ([2]; at 33.0 µM): 11%
growth inhibition ([2]; at 100.0 µM): 47%
growth inhibition [3, 17]: -6%
growth inhibition [3, 18]: 27%
growth inhibition ([3]; at 50.0 µM): 47.2%
growth inhibition ([4]; at 1.2 µM): 1%
growth inhibition ([4]; at 3.7 µM): 1%
growth inhibition ([4]; at 11.0 µM): 4%
growth inhibition ([4]; at 33.0 µM): 6%
growth inhibition ([4]; at 100.0 µM): 25%
growth inhibition [5, 17]: -30%
growth inhibition [5, 18]: 4%
growth inhibition ([5]; at 50.0 µM): 19.9%
growth inhibition ([6]; at 1.2 µM): 4%
growth inhibition ([6]; at 3.7 µM): 4%
growth inhibition [6, 17]: 6%
growth inhibition ([6]; at 11.0 µM): 1%
growth inhibition ([6]; at 33.0 µM): 2%
growth inhibition [6, 18]: 2%
growth inhibition ([6]; at 50.0 µM): 42%
growth inhibition ([6]; at 100.0 µM): 26%
growth inhibition ([7]; at 1.2 µM): 1%
growth inhibition ([7]; at 3.7 µM): -5%
growth inhibition ([7]; at 11.0 µM): 4%
growth inhibition ([7]; at 33.0 µM): 11%
growth inhibition ([7]; at 100.0 µM): 46%
growth inhibition ([8]; at 1.2 µM): -1%
growth inhibition ([8]; at 3.7 µM): 1%
growth inhibition ([8]; at 11.0 µM): -6%
growth inhibition ([8]; at 33.0 µM): 4%
growth inhibition ([8]; at 100.0 µM): 46%
growth inhibition ([9]; at 1.2 µM): -1%
growth inhibition ([9]; at 3.7 µM): -2%
growth inhibition ([9]; at 11.0 µM): 2%
growth inhibition ([9]; at 33.0 µM): 28%
growth inhibition ([9]; at 100.0 µM): 80% (active)
growth inhibition [10, 17]: -1%
growth inhibition [10, 18]: 39%
growth inhibition ([10]; at 50.0 µM): 68.2%
growth inhibition ([11]; at 1.2 µM): -1%
growth inhibition ([11]; at 3.7 µM): -2%
growth inhibition ([11]; at 11.0 µM): -2%
growth inhibition ([11]; at 33.0 µM): 16%
growth inhibition ([11]; at 100.0 µM): 83% (active)

CC1CC(Br)C(=O)O1 (stereo unspecified)
growth inhibition ([12]; at 1.2 µM): -27%
growth inhibition ([12]; at 3.7 µM): -35%
growth inhibition ([12]; at 11.0 µM): -18%
growth inhibition ([12]; at 33.0 µM): 89% (active)
growth inhibition ([12]; at 100.0 µM): 92% (active)
growth inhibition ([13]; at 1.2 µM): -48%
growth inhibition ([13]; at 3.7 µM): -49%
growth inhibition ([13]; at 11.0 µM): -22%
growth inhibition ([13]; at 33.0 µM): 67%
growth inhibition ([13]; at 100.0 µM): 88% (active)
growth inhibition ([14]; at 1.2 µM): 12%
growth inhibition ([14]; at 3.7 µM): 11%
growth inhibition ([14]; at 11.0 µM): 34%
growth inhibition ([14]; at 33.0 µM): 88% (active)
growth inhibition ([14]; at 100.0 µM): 89% (active)
growth inhibition ([15]; at 1.2 µM): -52%
growth inhibition ([15]; at 3.7 µM): -49%
growth inhibition ([15]; at 11.0 µM): -24%
growth inhibition ([15]; at 33.0 µM): 69%
growth inhibition ([15]; at 100.0 µM): 86% (active)
growth inhibition ([16]; at 1.2 µM): -67%
growth inhibition ([16]; at 3.7 µM): -55%
growth inhibition [16, 17]: -14%
growth inhibition ([16]; at 11.0 µM): -34%
growth inhibition ([16]; at 33.0 µM): 74% (active)
growth inhibition [16, 18]: 95% (active)
growth inhibition ([16]; at 50.0 µM): 86.7% (active)
growth inhibition ([16]; at 100.0 µM): 89% (active)
growth inhibition ([1]; at 1.2 µM): -30%
growth inhibition ([1]; at 3.7 µM): -18%
growth inhibition [1, 17]: 1%
growth inhibition ([1]; at 11.0 µM): 31%
growth inhibition ([1]; at 33.0 µM): 95% (active)
growth inhibition [1, 18]: 98% (active)
growth inhibition ([1]; at 50.0 µM): 92.2% (active)
growth inhibition ([1]; at 100.0 µM): 95% (active)
growth inhibition ([2]; at 1.2 µM): -49%
growth inhibition ([2]; at 3.7 µM): -42%
growth inhibition ([2]; at 11.0 µM): -30%
growth inhibition ([2]; at 33.0 µM): 58%
growth inhibition ([2]; at 100.0 µM): 85% (active)
growth inhibition [3, 17]: 9%
growth inhibition [3, 18]: 77% (active)
growth inhibition ([3]; at 50.0 µM): 87.8% (active)
growth inhibition [5, 17]: 39%
growth inhibition [5, 18]: 86% (active)
growth inhibition ([5]; at 50.0 µM): 84.8% (active)
growth inhibition ([6]; at 1.2 µM): 8%
growth inhibition ([6]; at 3.7 µM): 22%
growth inhibition [6, 17]: 44%
growth inhibition ([6]; at 11.0 µM): 74% (active)
growth inhibition ([6]; at 33.0 µM): 96% (active)
growth inhibition [6, 18]: 98% (active)
growth inhibition ([6]; at 50.0 µM): 88.5% (active)
growth inhibition ([6]; at 100.0 µM): 97% (active)
growth inhibition ([7]; at 1.2 µM): -52%
growth inhibition ([7]; at 3.7 µM): -40%
growth inhibition ([7]; at 11.0 µM): -25%
growth inhibition ([7]; at 33.0 µM): 30%
growth inhibition ([7]; at 100.0 µM): 86% (active)
growth inhibition ([8]; at 1.2 µM): -54%
growth inhibition ([8]; at 3.7 µM): -51%
growth inhibition ([8]; at 11.0 µM): -18%
growth inhibition ([8]; at 33.0 µM): 79% (active)
growth inhibition ([8]; at 100.0 µM): 90% (active)
growth inhibition ([9]; at 1.2 µM): -41%
growth inhibition ([9]; at 3.7 µM): -40%
growth inhibition ([9]; at 11.0 µM): -31%
growth inhibition ([9]; at 33.0 µM): 68%
growth inhibition ([9]; at 100.0 µM): 88% (active)
growth inhibition [10, 17]: -9%
growth inhibition [10, 18]: 97% (active)
growth inhibition ([10]; at 50.0 µM): 83.8% (active)
growth inhibition ([11]; at 1.2 µM): -57%
growth inhibition ([11]; at 3.7 µM): -50%
growth inhibition ([11]; at 11.0 µM): -28%
growth inhibition ([11]; at 33.0 µM): 69%
growth inhibition ([11]; at 100.0 µM): 88% (active)
